The results in this text go back to PubChem BioAssay (NCI).

Some test systems named below: SK-MEL-2 melanoma; EKVX NSCLC; SN12C renal; ACHN renal; CAKI-1 renal; A498 renal; CCRF-CEM leukemia; MOLT-4 leukemia; SR leukemia; RPMI-8226 leukemia; OVCAR-8 ovarian; OVCAR-5 ovarian; OVCAR-4 ovarian; SK-OV-3 ovarian; IGROV1 ovarian; OVCAR-3 ovarian; HS 578T breast; NCI/ADR-RES ovarian; UO-31 renal; TK-10 renal.
Test in all cases: NCI-60 one-dose screen, 48 h (100 = growth as untreated, 0 = no growth, -100 = all killed)
What all share (settings): 10 µM unless noted

The structures appear in SMILES notation. The panel holds about 83,000 compounds, 20% with a hit somewhere; the sample as a whole holds those more often.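 How to read the values: 0–100, growth inhibition (40 = 60% inhibited); 0, no net growth; -100 to 0, cell death (-40 = 40% of starting cells died; -100 = all dead).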 Values without a mark were called inactive. Calls of active or inactive are those of the source. Rule for the calls: active = growth percent below 10; inactive = the rest.

`COc1ccc2c(c1)sc1nc(-c3ccc(Br)cc3)cn12`: the growth was 106% with SK-MEL-2 melanoma; 113% in the assay with EKVX NSCLC; 104% in the assay on SN12C renal; 110% in the assay on ACHN renal; 96.4% with CAKI-1 renal; 84.4% in the assay with A498 renal. Also, the growth is 109% in the assay with CCRF-CEM leukemia; 104% in the assay with MOLT-4 leukemia; 120% in the assay with SR leukemia; 112% with RPMI-8226 leukemia; 102% with OVCAR-8 ovarian; 101% in the assay on OVCAR-5 ovarian. In addition, the growth with OVCAR-4 ovarian is 100%; with SK-OV-3 ovarian it was 117%; with IGROV1 ovarian, -23.9% (active); in the assay with OVCAR-3 ovarian, 122%; in the assay on HS 578T breast, 125%; with NCI/ADR-RES ovarian, 92.4%.
As for `COc1ccc([N+](=O)[O-])c(S(=O)(=O)c2ccc(Cl)cc2)n1`, the growth in the assay with SK-MEL-2 melanoma is 92.9%; in the assay on SN12C renal it was 74.5%; in the assay with UO-31 renal, 51.7%; in the assay with TK-10 renal, 81.1%; with ACHN renal, 26.9%; in the assay with CAKI-1 renal, 49.6%. Moreover, the growth in the assay on A498 renal is 110%; in the assay with CCRF-CEM leukemia, -11.5% (active); with MOLT-4 leukemia it was 2.58% (active); with SR leukemia, -16% (active); in the assay on RPMI-8226 leukemia, 34.9%; with OVCAR-8 ovarian, 71.7%. Further, the growth in the assay with OVCAR-5 ovarian was 77.1%; in the assay with OVCAR-4 ovarian it was 68.7%; with SK-OV-3 ovarian, 97.2%; in the assay with IGROV1 ovarian, 97.1%; in the assay with OVCAR-3 ovarian, 36.6%; in the assay with HS 578T breast, 97.9%. Besides, the growth in the assay on NCI/ADR-RES ovarian is 81.3%.
For `Cn1c(=O)c2[nH]c(=S)n(Cc3ccccc3)c2n(C)c1=O`, the growth in the assay with SK-MEL-2 melanoma was 104%; in the assay with SN12C renal, 99%; with UO-31 renal it was 91.4%; in the assay on TK-10 renal, 104%; in the assay with ACHN renal, 96.1%; in the assay with CAKI-1 renal, 111%. Moreover, the growth is 92.8% in the assay on A498 renal; 113% in the assay with CCRF-CEM leukemia; 81.9% with MOLT-4 leukemia; 91.4% in the assay with SR leukemia; 119% with RPMI-8226 leukemia; 111% in the assay on OVCAR-8 ovarian. Further, the growth is 105% in the assay on OVCAR-5 ovarian; 98.9% with OVCAR-4 ovarian; 107% in the assay with SK-OV-3 ovarian; 108% with IGROV1 ovarian; 104% in the assay on OVCAR-3 ovarian; 101% in the assay on HS 578T breast. Besides, the growth in the assay on NCI/ADR-RES ovarian was 99.2%.
For `COc1ccc(-n2cnc3cc(C(=O)N4CCCCC4)ccc32)cc1`, the growth in the assay on SK-MEL-2 melanoma was 111%; in the assay with SN12C renal, 95%; in the assay with UO-31 renal, 97.4%; in the assay on TK-10 renal it was 110%; with ACHN renal, 97.9%; in the assay on CAKI-1 renal it was 98.5%. Besides, the growth in the assay with A498 renal is 96.3%; in the assay with CCRF-CEM leukemia, 98%; with MOLT-4 leukemia, 98%; with SR leukemia, 94.9%; in the assay with RPMI-8226 leukemia, 101%; with OVCAR-8 ovarian, 100%. Also, the growth in the assay with OVCAR-5 ovarian is 93.1%; in the assay with OVCAR-4 ovarian, 100%; in the assay with SK-OV-3 ovarian it was 99.5%; in the assay with IGROV1 ovarian, 112%; with OVCAR-3 ovarian, 108%; in the assay with HS 578T breast it was 100%. Also, in the assay on NCI/ADR-RES ovarian, the growth is 107%.
Regarding `C/C(=C\CCc1ccoc1)CC/C=C(\C)CCCN1CCOCC1`, the growth in the assay on SK-MEL-2 melanoma was 78.7%; in the assay with SN12C renal, 70.5%; in the assay with UO-31 renal it was 52.3%; with TK-10 renal, 61.3%; in the assay on ACHN renal it was 76.3%; with CAKI-1 renal, 58.3%. For the same compound, the growth was 75.7% in the assay with A498 renal; 29.6% with CCRF-CEM leukemia; 54.2% in the assay with MOLT-4 leukemia; 21% with SR leukemia; 20.8% in the assay on RPMI-8226 leukemia; 71.5% with OVCAR-8 ovarian. The growth in the assay with OVCAR-5 ovarian is 63%; with OVCAR-4 ovarian, 58.3%; with SK-OV-3 ovarian, 74.4%; with IGROV1 ovarian it was 71.3%; in the assay with OVCAR-3 ovarian, 51.8%; in the assay on HS 578T breast, 69.9%. Moreover, the growth in the assay with NCI/ADR-RES ovarian was 74.5%.
`Cc1cc(-c2ccccc2)cc(C)n1`: the growth was 98.1% in the assay on SK-MEL-2 melanoma; 116% with EKVX NSCLC; 78.6% in the assay with UO-31 renal; 103% in the assay with TK-10 renal; 106% in the assay with ACHN renal; 103% with CAKI-1 renal. Besides, the growth with A498 renal was 116%; in the assay with CCRF-CEM leukemia, 102%; with MOLT-4 leukemia, 100%; with SR leukemia it was 99.4%; in the assay on OVCAR-8 ovarian it was 106%; in the assay on OVCAR-5 ovarian it was 108%. Further, the growth is 99.7% in the assay with OVCAR-4 ovarian; 109% in the assay on SK-OV-3 ovarian; 102% in the assay with IGROV1 ovarian; 127% in the assay on OVCAR-3 ovarian; 111% with HS 578T breast; 110% in the assay with NCI/ADR-RES ovarian.
With `O=C(NCCNC(=O)Oc1cccc2ccccc12)Oc1cccc2ccccc12`, the growth in the assay on SK-MEL-2 melanoma was 88.7%; in the assay on SN12C renal, 105%; in the assay on UO-31 renal, 45.4%; in the assay on TK-10 renal it was 92.3%; in the assay on ACHN renal it was 85.3%; in the assay with CAKI-1 renal, 95%. In addition, the growth is 89.2% in the assay on A498 renal; 65.2% with CCRF-CEM leukemia; 80.6% with MOLT-4 leukemia; 97.8% with SR leukemia; 92.5% in the assay with RPMI-8226 leukemia; 100% with OVCAR-8 ovarian. Also, the growth was 105% in the assay on OVCAR-5 ovarian; 96.4% with OVCAR-4 ovarian; 94.5% in the assay on SK-OV-3 ovarian; 65.2% with IGROV1 ovarian; 86.5% with OVCAR-3 ovarian; 104% in the assay with HS 578T breast. Moreover, the growth in the assay on NCI/ADR-RES ovarian was 95.8%.
With `COc1cccc(-c2nc3cc(NC(=O)c4ccc(Cl)c(C#N)c4)ccc3o2)c1`, the growth with SK-MEL-2 melanoma is 63.8%; in the assay with SN12C renal, 40.2%; in the assay with UO-31 renal, 34.3%; with TK-10 renal, -12.5% (active); with ACHN renal, 36.2%; with CAKI-1 renal, 26.4%. Besides, the growth in the assay with A498 renal was 61.6%; with CCRF-CEM leukemia, 71.1%; in the assay on MOLT-4 leukemia, 78.4%; with SR leukemia, 38.2%; with RPMI-8226 leukemia, -2.38% (active); in the assay on OVCAR-8 ovarian, -54.6% (active). The growth with OVCAR-5 ovarian was 73.3%; in the assay on OVCAR-4 ovarian it was -90.4% (active); in the assay with SK-OV-3 ovarian, 15.6%; in the assay on IGROV1 ovarian it was 72.4%; in the assay with OVCAR-3 ovarian, -30.6% (active); in the assay with HS 578T breast, 39.1%. Also, in the assay with NCI/ADR-RES ovarian, the growth was 3.74% (active).
For `O=C(CC(C(=O)c1ccccc1)N1CCN(Cc2ccccc2)CC1)c1ccccc1` (centres undefined), the growth is 104% with SK-MEL-2 melanoma; 99.3% in the assay with SN12C renal; 80% in the assay on UO-31 renal; 96.6% with TK-10 renal; 41.8% with ACHN renal; 73.5% with CAKI-1 renal. Also, the growth in the assay on A498 renal was 74.6%; in the assay on CCRF-CEM leukemia, 8.48% (active); with MOLT-4 leukemia, 49.5%; with SR leukemia it was 57.2%; in the assay on RPMI-8226 leukemia, 28.7%; in the assay on OVCAR-8 ovarian, 90.7%. Also, the growth with OVCAR-5 ovarian was 86.3%; in the assay with OVCAR-4 ovarian, 86.5%; in the assay with SK-OV-3 ovarian, 112%; in the assay on IGROV1 ovarian, 119%; in the assay on OVCAR-3 ovarian, 58.8%; in the assay with HS 578T breast it was 92.5%. Also, in the assay with NCI/ADR-RES ovarian, the growth was 97.1%.
